The source made the active and inactive calls. Calls come from the whole dose curve; as a rule, active = well fitted activation curve with a large enough effect; inconclusive = small, poorly fitted or top-dose-only effect; inactive = no such curve, though single readings can be large or run the other way.
Assay: Confirmatory qHTS for Identification of Small Molecule Activators of Huntingtin-Antisense Promoter Activity
Conditions: HEK293 HTT-AS promoter firefly luciferase reporter, 24 h; series mostly up to 57.5 µM; activity change, positive = activation: at the top concentration
Method in brief: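 Activity normalized between vehicle control (0%) and zero RLU (-100%) from firefly luminescence (Dual-Glo). Compounds, up to 57.5 uM final, incubated 24 h at 37C on HEK293 reporter cells plated 24 h earlier.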
Potency is the fitted concentration of half-maximal effect.

Row | SMILES | activity change, positive = activation | Potency
1 | CC(=O)N1CCCc2cc(S(=O)(=O)N(C)CC(=O)Nc3ccc(Cl)cc3C)ccc21 | -44.5% (inactive) | –
2 | CCn1c(SCc2cccc(Br)c2)nnc1-c1nonc1NC(C)=O | -50.3% (inactive) | –
3 | CCCCC(=O)Nc1cccc(-c2nc3ccccc3s2)c1 | – | 3.01 µM (active)
4 | O=C(c1cccs1)N(Cc1cccnc1)c1nc2c(F)cc(F)cc2s1 | -58.2% (inactive) | –
5 | Cc1cc(NC(=O)Cn2c(=O)oc3cc(S(=O)(=O)N4CCCC4)ccc32)ccc1Br | -28.5% (inactive) | –
6 | COc1ccc(NC(=O)CSc2nc(-c3cccs3)cc(C(F)(F)F)n2)cc1OC | -94.1% (inactive) | –
7 | COc1ccc(-c2cc(C(=O)N3CCN(c4ccccc4OC)CC3)c3cc(C(C)C)ccc3n2)cc1 | -34.7% (inactive) | –
8 | Cc1oc(-c2ccc(C(=O)Nc3cccc(C(F)(F)F)c3)cc2)nc1CSc1ccccc1 | -90.4% (inactive) | –
9 | CCc1ccccc1-n1c(SCC(=O)Nc2ccc(C)cc2)nc2n[nH]c(C)c2c1=N | -43.3% (inactive) | –
10 | CCc1ccc(OC(C)C(=O)N2CCC(c3nc4ccccc4s3)CC2)cc1 (centres undefined) | -81.1% (inactive) | –
11 | O=C(CCCn1ccc2cc(S(=O)(=O)N3CCCC3)ccc21)NCc1ccc(Cl)cc1 | -37.9% (inactive) | –
12 | COc1ccc(Nc2c3c(nc4ccc(NC(=O)/C=C/c5cccc(OC)c5OC)cc24)CCCC3)cc1OC | -95% (inactive) | –
13 | CC(C)(C)OC(=O)N1CCC(c2c(C(=O)N3CCC(c4ccccc4)C3)cnn2-c2ccc(Cl)cc2)CC1 (centres undefined) | -38.3% (inactive) | –
14 | Cn1cc(CNCC2CCN(c3ncc(C(=O)NO)cn3)CC2)c2ccccc21 | -1.6% (inactive) | –
15 | O=C(Nc1ccc(S(=O)(=O)N(Cc2ccccc2)c2ccccc2)cc1)c1ccc(F)cc1 | -73.5% (inactive) | –
16 | Cc1ccc(NC(=O)c2ccc(C)c(S(=O)(=O)N3CCCCCC3)c2)cc1 | -54.7% (inactive) | –
17 | CCn1c(=O)sc2cc(NS(=O)(=O)c3ccc(F)c(C)c3)ccc21 | -87.8% (inactive) | –
18 | CCCOC(=O)c1cccc(NC(=O)c2c(-c3ccccc3Cl)noc2C)c1 | -33.5% (inactive) | –
19 | COc1ccc(-n2c(=O)[nH]c3cc(C(=O)NCCc4ccc(Cl)cc4)ccc3c2=O)cc1OC | -46.8% (inactive) | –
20 | O=C(NCCCN1CCN(c2ccccc2)CC1)c1ccc2nc(CCc3ccccc3)oc2c1 | -82.1% (inactive) | –

Row | SMILES | activity change, positive = activation | Potency
21 | COc1cc(CN2CCc3nc(N4CCN(c5ccccc5F)CC4)ncc3C2)ccc1OC(C)C | -71.5% (inactive) | –
22 | CCOC(=O)c1ccc(N2C(=O)c3[nH]nc(-c4ccccc4)c3C2c2cccs2)cc1 (centres undefined) | -63.4% (inactive) | –
23 | Cc1ccc(NC(=O)c2c(Nc3ccccc3C)sc(C(=O)c3ccccc3)c2N)cc1 | -20.9% (inactive) | –
24 | Cc1ccc(Nc2cc(C(=O)NC3CCCC3)c3ccccc3n2)cc1C | -21.2% (inactive) | –
25 | COc1ccccc1C(=O)N1c2ccccc2C(C)(c2ccc(Cl)cc2)CC1(C)C (centres undefined) | -40.4% (inactive) | –
26 | Cc1ccc(C(=O)Nc2ccc(F)cc2)cc1S(=O)(=O)N1CCCCCC1 | -30.4% (inactive) | –
27 | CC(C)c1ccc(NC(=O)CSC2=Nc3ccccc3C3=NC(CCC(=O)NCc4ccc(F)cc4)C(=O)N23)cc1 (centres undefined) | -27.6% (inactive) | –
28 | Cc1cccc(N2CCN(C(=O)c3ccc4c(c3)N(Cc3cccc(Cl)c3)C(=O)c3ccccc3S4=O)CC2C)c1 (centres undefined) | -32.2% (inactive) | –
29 | COc1cc(CN(C(=O)COc2ccc(Br)cc2)c2ccccn2)cc(OC)c1OC | -54.6% (inactive) | –
30 | CCOc1ccc(NC(=O)c2c(Nc3ccccc3C)sc(C(=O)c3ccc(Cl)cc3)c2N)cc1 | -30.3% (inactive) | –
31 | C=Cc1ccc(Cn2c(C(=O)O)c(CNCc3ccccc3)c3ccc(C)cc32)cc1 | -49% (inactive) | –
32 | COCCNc1nc2c(c(=O)n(C)c(=O)n2C)n1Cc1c(F)cccc1Cl | -54.3% (inactive) | –
33 | COc1ccc(N(Cc2ccccc2)C(=O)c2nc(SC)ncc2Cl)cc1 | -54% (inactive) | –
34 | CCc1ccc(CNC(=O)Cn2ccc3cc(S(=O)(=O)N4CCCCCC4)ccc32)cc1 | -33.5% (inactive) | –
35 | CC(=O)N1CCCc2cc(S(=O)(=O)N(C)CC(=O)Nc3ccc(F)cc3Cl)ccc21 | -30.4% (inactive) | –
36 | Cc1ccc(N2CCN(C(=O)c3nn(C)c4c3CS(=O)(=O)c3ccccc3-4)CC2)c(C)c1 | -26% (inactive) | –
37 | COCCN1C(=O)c2[nH]nc(-c3ccccc3O)c2C1c1ccc(OCc2ccccc2)c(OC)c1 (centres undefined) | -22.5% (inactive) | –
38 | O=C(NCc1ccc(F)cc1)c1ccc(CS(=O)(=O)c2ccc(Cl)cc2)o1 | -50.5% (inactive) | –
39 | O=C(NCCSc1c(-c2ccccc2)[nH]c2ccccc12)c1ccc(S(=O)(=O)N2CCOCC2)cc1 | -26.7% (inactive) | –

Reference: PubChem BioAssay AID1508622 (National Center for Advancing Translational Sciences (NCATS), 2021)
